{"source": "the supplement of paper PMC4466140", "data": [{"molecular_target": "SpBzz1-D2", "assay": "SPOT peptide array binding signal intensity (averaged, normalized) (arbitrary units (background-subtracted, floor 0; scale differs between SH3 domains)); higher = stronger binding of the SH3 domain to the peptide", "outline": "(§1)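 To measure binding, SH3 domains from four yeast species were fused to GST, expressed in E. coli BL21(DE3) and purified on glutathione Sepharose. Each domain was incubated at 10 μg/ml overnight at 4°C on cellulose membranes with synthetic 15-mer peptides whose cysteines were replaced by serines. Anti-GST antibody, an HRP anti-mouse secondary and luminol were used for detection, and images were quantified with Genespotter. Reported binding signal is normalized, background-subtracted spot intensity averaged over replicates, in arbitrary units that differ between domains.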", "values": [{"binder": "KNRKNLPTIPIRLSG", "SPOT peptide array binding signal intensity": 1.5}]}, {"molecular_target": "SpCyk3", "assay": "SPOT peptide array binding signal intensity (averaged, normalized) (arbitrary units (background-subtracted, floor 0; scale differs between SH3 domains)); higher = stronger binding of the SH3 domain to the peptide", "outline": "as §1", "values": [{"binder": "KNRKNLPTIPIRLSG", "SPOT peptide array binding signal intensity": 23.5}]}, {"molecular_target": "SpHof1", "assay": "SPOT peptide array binding signal intensity (averaged, normalized) (arbitrary units (background-subtracted, floor 0; scale differs between SH3 domains)); higher = stronger binding of the SH3 domain to the peptide", "outline": "as §1", "values": [{"binder": "KNRKNLPTIPIRLSG", "SPOT peptide array binding signal intensity": 1400}]}, {"molecular_target": "SpHof1-2", "assay": "SPOT peptide array binding signal intensity (averaged, normalized) (arbitrary units (background-subtracted, floor 0; scale differs between SH3 domains)); higher = stronger binding of the SH3 domain to the peptide", "outline": "as §1", "values": [{"binder": "KNRKNLPTIPIRLSG", "SPOT peptide array binding signal intensity": 2230}]}, {"molecular_target": "SpHof1-3", "assay": "SPOT peptide array binding signal intensity (averaged, normalized) (arbitrary units (background-subtracted, floor 0; scale differs between SH3 domains)); higher = stronger binding of the SH3 domain to the peptide", "outline": "as §1", "values": [{"binder": "KNRKNLPTIPIRLSG", "SPOT peptide array binding signal intensity": 1490}]}, {"molecular_target": "SpHse1", "assay": "SPOT peptide array binding signal intensity (averaged, normalized) (arbitrary units (background-subtracted, floor 0; scale differs between SH3 domains)); higher = stronger binding of the SH3 domain to the peptide", "outline": "as §1", "values": [{"binder": "KNRKNLPTIPIRLSG", "SPOT peptide array binding signal intensity": 166}]}, {"molecular_target": "SpLsb1", "assay": "SPOT peptide array binding signal intensity (averaged, normalized) (arbitrary units (background-subtracted, floor 0; scale differs between SH3 domains)); higher = stronger binding of the SH3 domain to the peptide", "outline": "as §1", "values": [{"binder": "KNRKNLPTIPIRLSG", "SPOT peptide array binding signal intensity": 510}]}, {"molecular_target": "SpLsb4", "assay": "SPOT peptide array binding signal intensity (averaged, normalized) (arbitrary units (background-subtracted, floor 0; scale differs between SH3 domains)); higher = stronger binding of the SH3 domain to the peptide", "outline": "as §1", "values": [{"binder": "KNRKNLPTIPIRLSG", "SPOT peptide array binding signal intensity": 2330}]}, {"molecular_target": "SpMyo1", "assay": "SPOT peptide array binding signal intensity (averaged, normalized) (arbitrary units (background-subtracted, floor 0; scale differs between SH3 domains)); higher = stronger binding of the SH3 domain to the peptide", "outline": "as §1", "values": [{"binder": "KNRKNLPTIPIRLSG", "SPOT peptide array binding signal intensity": 25}]}, {"molecular_target": "SpNbp2", "assay": "SPOT peptide array binding signal intensity (averaged, normalized) (arbitrary units (background-subtracted, floor 0; scale differs between SH3 domains)); higher = stronger binding of the SH3 domain to the peptide", "outline": "as §1", "values": [{"binder": "KNRKNLPTIPIRLSG", "SPOT peptide array binding signal intensity": 336}]}, {"molecular_target": "SpPex13", "assay": "SPOT peptide array binding signal intensity (averaged, normalized) (arbitrary units (background-subtracted, floor 0; scale differs between SH3 domains)); higher = stronger binding of the SH3 domain to the peptide", "outline": "as §1", "values": [{"binder": "KNRKNLPTIPIRLSG", "SPOT peptide array binding signal intensity": 9.5}]}, {"molecular_target": "SpRvs167", "assay": "SPOT peptide array binding signal intensity (averaged, normalized) (arbitrary units (background-subtracted, floor 0; scale differs between SH3 domains)); higher = stronger binding of the SH3 domain to the peptide", "outline": "as §1", "values": [{"binder": "KNRKNLPTIPIRLSG", "SPOT peptide array binding signal intensity": 1010}]}, {"molecular_target": "SpSla1-D1-D2", "assay": "SPOT peptide array binding signal intensity (averaged, normalized) (arbitrary units (background-subtracted, floor 0; scale differs between SH3 domains)); higher = stronger binding of the SH3 domain to the peptide", "outline": "as §1", "values": [{"binder": "KNRKNLPTIPIRLSG", "SPOT peptide array binding signal intensity": 1490}]}, {"molecular_target": "SpSla1-D3", "assay": "SPOT peptide array binding signal intensity (averaged, normalized) (arbitrary units (background-subtracted, floor 0; scale differs between SH3 domains)); higher = stronger binding of the SH3 domain to the peptide", "outline": "as §1", "values": [{"binder": "KNRKNLPTIPIRLSG", "SPOT peptide array binding signal intensity": 6}]}]}
